Source: PubChem BioAssay (Tox21)
Inconclusive results are not listed. Active and inactive are the calls of the source. Unless noted, calls follow the shape of the dose curve; as a rule, active = well fitted curve in the direction sought with a large enough effect in the repeat runs; inconclusive = weak or mixed curves; inactive = no such curve, though single readings can be large; an effect the other way counts as inactive or inconclusive.

Tests used:
[1] = qHTS assay to identify small molecule agonists of the vitamin D receptor (VDR) signaling pathway - cell viability counter screen (AID 743224); also: nearly all actives have a fitted effect of over 50% in size
How it was run: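 Here cell health was gauged by luminescent ATP detection (CellTiter-Glo, 30 min RT) in VDR-bla cells that had been incubated with test compounds for 16 h at 37C and 5% CO2.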

[2] = qHTS assay to identify small molecule antagonists of the vitamin D receptor (VDR) signaling pathway - cell viability counter screen (AID 743225); also: nearly all actives have a fitted effect of over 50% in size
How it was run: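 Compounds were pinned onto VDR-bla HEK 293T cells together with 1-alpha,25-dihydroxyvitamin D3 at 3 nM final. After 16 h at 37C and 5% CO2 plus the reporter readout, cell viability was measured by CellTiter-Glo luminescence (30 min, room temperature).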

[3] = qHTS assay to identify small molecule agonists of the NFkB signaling pathway (AID 1159509; active = well fitted curve in the direction sought with a large enough effect in the signal ratio in the repeat runs, not every such curve was filed as active; the % refers to the signal ratio)
How it was run: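 NFkB-bla ME-180 cells with a beta-lactamase reporter under an NF-kB response element were plated overnight, treated with compounds in DMSO for 5 hr at 37 C, then loaded with FRET substrate for 1.5 hr at room temperature.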

[4] = qHTS assay to identify small molecule agonists of the NFkB signaling pathway - cell viability counter screen (AID 1159515; calls by dose curve; also: nearly all actives have a fitted effect of over 55% in size)
How it was run: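 5 hr compound treatment of NFkB-bla ME-180 cells (2,000/well, seeded overnight beforehand), followed by reporter substrate for 1.5 hr. CellTiter-Glo added afterward; luminescence after 30 min RT.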

[5] = qHTS assay to identify small molecule agonists of the endoplasmic reticulum stress response signaling pathway (AID 1159516; active = well fitted activation curve with a large enough effect in the signal ratio in the repeat runs, not every such curve was filed as active; the % refers to the signal ratio)
How it was run: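 Reporter HeLa cells (ESRE-beta-lactamase) underwent 5 hr compound incubation at 37 C and 5% CO2 in quantitative HTS format. Detection followed 2 hr of FRET substrate loading at room temperature.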

[6] = qHTS assay to identify small molecule agonists of the endoplasmic reticulum stress response signaling pathway - cell viability counter screen (AID 1159517; calls by dose curve;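 also: HeLa cells carrying an ER stress response element beta-lactamase reporter; nearly all actives have a fitted effect of over 50% in size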)
How it was run: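 Luminescence readout: CellTiter-Glo, 30 min RT, same wells as the ESRE-bla reporter read. HeLa ESRE-bla, 1,500 cells/well, o/n 37 C; cpd 5 hr 37 C/5% CO2.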

[7] = qHTS assay to identify small molecule antagonists of the retinoid-related orphan receptor gamma (ROR-gamma) signaling pathway - cell viability counter screen (AID 1159520); also: nearly all actives have a fitted effect of over 50% in size
How it was run: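 Tet-on ROR gamma CHO cells (1,000/well) were plated 4 hr, given compounds in DMSO for 2 hr at 37 C, then induced with 1 uM final doxycycline for 16 hr. Viability was read as ATP by CellTiter-Glo luminescence after 30 min.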

[8] = target: Nuclear receptor ROR-gamma (Homo sapiens) (UniProt P51449); test: qHTS assay to identify small molecule antagonists of the retinoid-related orphan receptor gamma (ROR-gamma) signaling pathway (AID 1159521)
How it was run: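 Test compounds were applied to Tet-on RORγ CHO cells 2 h ahead of doxycycline hyclate (1 uM final). Luciferase reporter activity was quantified by luminescence after 16 h at 37 C and 5% CO2.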

[9] = qHTS assay to identify small molecule agonists of the AP-1 signaling pathway - cell viability counter screen (AID 1159525; calls by dose curve; also: nearly all actives have a fitted effect of over 55% in size)
How it was run: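 ME-180 AP-1-bla, 2500 cells/well, Opti-MEM + 0.5% dialyzed FBS; overnight 37 °C; cpd 15-pt titration, 5 h 37 °C; CellTiter-Glo 30 min RT; luminescence read; normalised to TOAB and DMSO controls.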

[10] = qHTS assay to identify small molecule agonists of the AP-1 signaling pathway (AID 1159526; calls by dose curve)
[11] = target: Retinoic acid receptor RXR-alpha (Homo sapiens) (UniProt P19793); test: qHTS assay to identify small molecule agonists of the RXR signaling pathway (AID 1159527; calls by dose curve; also: nearly all actives have a fitted effect of over 35% in size)
How it was run: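 Using 9-cis retinoic acid as the reference agonist, chemicals were tested in HEK 293T cells […] for 16 hr; substrate loading lasted 2 hr at room temperature.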

[12] = qHTS assay to identify small molecule agonists of the RXR signaling pathway - cell viability counter screen (AID 1159529); also: nearly all actives have a fitted effect of over 50% in size
How it was run: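 Compounds dissolved in DMSO were pinned onto HEK 293T cells carrying a beta-lactamase reporter under RXR-alpha control and incubated 16 hr. Cytotoxicity was then quantified by CellTiter-Glo luminescence.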

[13] = qHTS assay to identify small molecule antagonists of the retinoid acid receptor (RAR) signaling pathway - cell viability counter screen (AID 1159551); also: nearly all actives have a fitted effect of over 35% in size
How it was run: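 Seed C3RL4 cells; next day add compound, then retinol to 1 uM final; incubate 6 h at 37 C; add CellTiter-Glo; read luminescence after 30 min at RT.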

[14] = qHTS assay to identify small molecule antagonists of the retinoic acid receptor (RAR) signaling pathway (AID 1159552; also: nearly all actives have a fitted effect of over 50% in size)
How it was run: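 Test chemicals and DMSO controls were pin-transferred onto C3RL4 cells a day after seeding; retinol (1 uM final) followed at once. Luminescent reporter output was quantified after 6 hr of co-incubation and 30 min with detection reagent.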

[15] = qHTS assay to identify small molecule agonists of the retinoic acid receptor (RAR) signaling pathway (AID 1159553); details: C3RL4 RARE luciferase reporter, agonist, 6 h; activation: at 73.3 µM (top of the series)
How it was run: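 Activation of retinol signaling was monitored via a RARE luciferase reporter in C3RL4 cells. After 6 hr compound treatment at 37 C, detection reagent was added for 30 min at room temperature before luminescence reading.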

[16] = qHTS assay to identify small molecule antagonists of the estrogen related receptor (ERR) signaling pathway from Tox21 library - cell viability counter screen (AID 1224834); also: nearly all actives have a fitted effect of over 30% in size
How it was run: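 CellTiter-Fluor fluorescence measured; ERR cells; 17.5 h compound incubation at 37 C; 30 min reagent step.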

[17] = qHTS assay to identify small molecule agonists of the constitutive androstane receptor (CAR) signaling pathway - cell viability counter screen (AID 1224836); also: nearly all actives have a fitted effect of over 45% in size
How it was run: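 23 h treatment, 37 C, 5% CO2. Cell line: HepG2 stably expressing hCAR with a CYP2B6-2.2kb construct. Co-treatment: PK11195, 0.75 uM final. Read-out: CellTiter-Fluor fluorescence intensity.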

[18] = qHTS assay to identify small molecule antagonists of the constitutive androstane receptor (CAR) signaling pathway - cell viability counter screen (AID 1224837); also: nearly all actives have a fitted effect of over 45% in size
How it was run: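 Using CellTiter-Fluor, viability is scored in HepG2 cells stably carrying hCAR and a 2.2kb CYP2B6 reporter after 23 hr compound exposure across 15 concentrations, with CITCO present at 50 nM.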

[19] = target: Nuclear receptor subfamily 1 group I member 3 (Homo sapiens) (UniProt Q14994); test: qHTS assay to identify small molecule antagonists of the constitutive androstane receptor (CAR) signaling pathway (AID 1224838);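 also: HepG2 cells stably expressing hCAR with CYP2B6 luciferase reporter stimulated by CITCO; nearly all actives have a fitted effect of over 40% in size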
How it was run: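 Reporter luminescence was quantified after 24 h exposure of hCAR/CYP2B6-2.2kb double-stable HepG2 cells to compounds at 15 concentrations in the presence of 50 nM CITCO final.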

[20] = target: Luciferin 4-monooxygenase (Photinus pyralis) (UniProt P08659); test: qHTS assay to identify small molecule inhibitors of firefly luciferase (AID 1224835); also: nearly all actives have a fitted effect of over 25% in size
How it was run: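 Quantitative HTS format; KM concentrations of both substrates. Purified P. pyralis FLuc activity quantified from luminescence images.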

Measured: Potency

Retinoic acid receptor RXR-alpha (Homo sapiens), sequence (P19793 whole entry, looked up): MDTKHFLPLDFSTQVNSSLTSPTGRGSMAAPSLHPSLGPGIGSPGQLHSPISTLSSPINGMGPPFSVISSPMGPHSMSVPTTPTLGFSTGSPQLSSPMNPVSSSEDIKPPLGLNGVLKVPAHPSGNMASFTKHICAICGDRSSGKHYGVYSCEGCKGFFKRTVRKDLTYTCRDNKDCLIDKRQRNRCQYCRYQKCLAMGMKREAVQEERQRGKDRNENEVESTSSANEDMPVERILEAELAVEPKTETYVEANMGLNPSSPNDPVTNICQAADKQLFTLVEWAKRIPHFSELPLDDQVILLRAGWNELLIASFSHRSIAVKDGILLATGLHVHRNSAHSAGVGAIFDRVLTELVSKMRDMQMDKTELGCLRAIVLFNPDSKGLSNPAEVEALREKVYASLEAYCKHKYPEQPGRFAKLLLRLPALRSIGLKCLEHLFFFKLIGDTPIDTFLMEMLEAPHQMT
Luciferin 4-monooxygenase (Photinus pyralis), sequence (P08659 whole entry, looked up): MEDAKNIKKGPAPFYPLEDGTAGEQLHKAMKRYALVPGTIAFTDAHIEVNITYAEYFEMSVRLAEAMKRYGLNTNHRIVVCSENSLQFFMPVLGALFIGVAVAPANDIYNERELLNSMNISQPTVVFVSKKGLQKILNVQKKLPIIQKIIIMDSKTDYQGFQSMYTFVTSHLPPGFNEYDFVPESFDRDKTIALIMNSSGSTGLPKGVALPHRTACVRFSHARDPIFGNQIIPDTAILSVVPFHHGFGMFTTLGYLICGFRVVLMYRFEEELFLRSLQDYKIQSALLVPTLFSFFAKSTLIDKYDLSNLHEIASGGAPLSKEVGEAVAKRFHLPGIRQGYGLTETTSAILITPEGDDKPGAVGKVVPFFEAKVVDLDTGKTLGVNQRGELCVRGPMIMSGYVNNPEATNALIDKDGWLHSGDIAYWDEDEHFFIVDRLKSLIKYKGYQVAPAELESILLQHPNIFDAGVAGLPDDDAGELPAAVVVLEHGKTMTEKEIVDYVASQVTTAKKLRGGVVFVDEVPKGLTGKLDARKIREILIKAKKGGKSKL
Nuclear receptor subfamily 1 group I member 3 (Homo sapiens), sequence (Q14994 whole entry, looked up): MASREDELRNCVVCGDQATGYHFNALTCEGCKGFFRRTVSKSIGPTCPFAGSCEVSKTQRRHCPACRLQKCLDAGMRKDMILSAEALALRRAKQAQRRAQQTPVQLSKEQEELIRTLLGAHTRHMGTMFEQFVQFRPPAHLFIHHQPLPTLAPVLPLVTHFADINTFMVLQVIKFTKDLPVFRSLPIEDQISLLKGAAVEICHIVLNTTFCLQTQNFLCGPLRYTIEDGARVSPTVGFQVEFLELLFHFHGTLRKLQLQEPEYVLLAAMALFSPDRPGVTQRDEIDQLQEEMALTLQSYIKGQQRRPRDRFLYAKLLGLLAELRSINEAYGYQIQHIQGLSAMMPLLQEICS

CCN(Cc1cccc(S(=O)(=O)O)c1)c1ccccc1
not listed: [20]
inactive: all other assays above

CC(=O)N1CCN(c2ccc(O)cc2)CC1
not listed: [16] | [19]
inactive: all other assays above

CCCCCCCCC(=O)OCC
not listed: [16] | [19]
inactive: all other assays above

CC(=O)c1ccc2c(c1)CCCC2
not listed: [2] | [17] | [20]
inactive: all other assays above

COc1cc(C=O)ccc1OC(=O)C(C)C
not listed: [18] | [19]
inactive: all other assays above

C=CCOCC(O)CCl (stereo unspecified)
not listed: [1] | [18] | [19]
inactive: all other assays above

Oc1ccccc1Cc1ccccc1O
not listed: [1] | [17] | [18]
inactive: all other assays above

O=C1CC[C@H](C(=O)N2CCCCC2)N1
not listed: [1] | [16] | [19]
inactive: all other assays above
